What all share (set-up): species or system human, MV4-11 + K-562 + COLO205 + SK-N-BE2 + OVCAR-8
The test system of one assay is ACVR2B. The conditions noted are these: read-out: apparent Kd, compound concentrations: 100 nM and 1000 nM (sheet 'Samples'), n = 1.
The subject of another assay is T1, DJA1.
T1 construct: gene DNAJA1
As to conditions: read-out: apparent Kd, n = 1.

In a further assay the test system is PIK3CD. The conditions noted are these: read-out: apparent Kd, n = 1.
A further assay concerns ACVR1B. The conditions noted are these: read-out: apparent Kd; compound concentrations:100 nM and 1000 nM (sheet 'Samples'); n = 1.
The next assay relates to FYN. As to conditions: read-out: apparent Kd; compound concentrations:100 nM and 1000 nM (sheet 'Samples'); n = 1.
Another assay relates to PIK3CA. The conditions noted are these: read-out: apparent Kd; compound concentrations:100 nM and 1000 nM (sheet 'Samples'); n = 1.
A further assay relates to STK16. As to conditions: read-out: apparent Kd; compound concentrations:100 nM and 1000 nM (sheet 'Samples'); n = 1.
Another assay deals with SLK. As to conditions: read-out: apparent Kd; compound concentrations:100 nM and 1000 nM (sheet 'Samples'); n = 1.
For the next assay, the system named is STK10. As to conditions: read-out: apparent Kd; compound concentrations:100 nM and 1000 nM (sheet 'Samples'); n = 1.
For another assay, the system named is TGFBR1. The conditions noted are these: read-out: apparent Kd; compound concentrations:100 nM and 1000 nM (sheet 'Samples'); n = 1.
The subject of another assay is ACVR1. The conditions noted are these: read-out: apparent Kd, n = 1.
The test system of another assay is DDR2. As to conditions: read-out: apparent Kd; compound concentrations: 100 nM and 1000 nM (sheet 'Samples'), CATDS: 0.13771295119314; n = 1.
Another assay deals with PDGFRB. The conditions noted are these: read-out: apparent Kd, n = 1.
A further assay deals with RIPK2. As to conditions: read-out: apparent Kd, compound concentrations: 100 nM and 1000 nM (sheet 'Samples'), n = 1.
A further assay deals with CDK16. As to conditions: read-out: apparent Kd; compound concentrations:100 nM and 1000 nM (sheet 'Samples'); n = 1.
For a further assay, the system named is CDK17. As to conditions: read-out: apparent Kd; compound concentrations:100 nM and 1000 nM (sheet 'Samples'); n = 1.
The test system of the next assay is CDK6. As to conditions: read-out: apparent Kd; compound concentrations:100 nM and 1000 nM (sheet 'Samples'); n = 1.
For another assay, the system named is CDK9. The conditions noted are these: read-out: apparent Kd; compound concentrations:100 nM and 1000 nM (sheet 'Samples'); n = 1.
The subject of the next assay is EIF2AK1. As to conditions: read-out: apparent Kd; compound concentrations:100 nM and 1000 nM (sheet 'Samples'); n = 1.
Another assay deals with GSK3A. The conditions noted are these: read-out: apparent Kd; compound concentrations:100 nM and 1000 nM (sheet 'Samples'); n = 1.
For another assay, the system named is GSK3B. The conditions noted are these: read-out: apparent Kd; compound concentrations:100 nM and 1000 nM (sheet 'Samples'); n = 1.
Another assay relates to ICK. The conditions noted are these: read-out: apparent Kd; compound concentrations:100 nM and 1000 nM (sheet 'Samples'); n = 1.
The next assay has as its system MAPK7. As to conditions: read-out: apparent Kd; compound concentrations:100 nM and 1000 nM (sheet 'Samples'); n = 1.
In a further assay the test system is PIM2. As to conditions: read-out: apparent Kd; compound concentrations:100 nM and 1000 nM (sheet 'Samples'); n = 1.
In another assay the test system is TAOK2. As to conditions: read-out: apparent Kd; compound concentrations:100 nM and 1000 nM (sheet 'Samples'); n = 1.
The next assay deals with BCR. The conditions noted are these: read-out: apparent Kd; compound concentrations: 100 nM and 1000 nM (sheet 'Samples'), CATDS: 0.117591173693898; n = 1.
Another assay deals with EPHA1. The conditions noted are these: read-out: apparent Kd; compound concentrations: 100 nM and 1000 nM (sheet 'Samples'), CATDS: 0.1160485900451; n = 1.
The subject of another assay is GAK. As to conditions: read-out: apparent Kd; compound concentrations: 100 nM and 1000 nM (sheet 'Samples'), CATDS: 9.8647992016736893E-2; n = 1.
Another assay relates to JAK2. The conditions noted are these: read-out: apparent Kd; compound concentrations: 100 nM and 1000 nM (sheet 'Samples'), CATDS: 0.147380455866959; n = 1.
A further assay has as its system RET. The conditions noted are these: read-out: apparent Kd; compound concentrations: 100 nM and 1000 nM (sheet 'Samples'), CATDS: 0.12743524996908201; n = 1.
Another assay relates to RIPK3. As to conditions: read-out: apparent Kd; compound concentrations: 100 nM and 1000 nM (sheet 'Samples'), CATDS: 8.1688105237549893E-2; n = 1.
A further assay relates to SIK2. The conditions noted are these: read-out: apparent Kd; compound concentrations: 100 nM and 1000 nM (sheet 'Samples'), CATDS: 9.6722651513250199E-2; n = 1.
Setting [1] is: compound concentrations:100 nM and 1000 nM (sheet 'Samples').

Like-named read-outs stand apart in the source and are kept apart here.

As to `Fc1cc(Cl)ccc1Nc1ccnc2cc(I)ccc12` [GW551191X], the potency estimated from few doses with ACVR2B (CATDS: 0.26563205076169) was 1340 nM; with DJA1 (compound concentrations: 100 nM and 1000 nM (sheet 'Samples'), CATDS: 0.27071673816178898), 1260 nM; in the assay with PIK3CD (compound concentrations: 100 nM and 1000 nM (sheet 'Samples'), CATDS: 0.64872041714686801), 203 nM.
`Clc1cccc(-c2nc(Nc3ccncc3)c3ccccc3n2)c1` [GW873004X]: the potency estimated from few doses in the assay with ACVR1B is 843 nM; in the assay on DJA1 (setting [1]), 2180 nM; in the assay with FYN it was 937 nM; with PIK3CA, 222 nM; with PIK3CD (setting [1]), 106 nM; in the assay on STK16 it was 1400 nM.
On to `COc1ccc2cc(-c3c(-c4ccncc4)nc(-c4ccc(S(C)=O)cc4C)n3C)ccc2c1` (centres unmarked) [SB-630812], for which the values for the potency estimated from few doses in the assay on ACVR1B, in the assay with SLK and in the assay with STK10 were 288 nM, 2250 nM and 1990 nM, respectively.
Take `O=C(c1ccc(-c2cc(-c3c[nH]nc3-c3ccccn3)ccn2)cc1)N1CCOCC1` [GW812171X]: the potency estimated from few doses in the assay on ACVR1B was 119 nM; in the assay with TGFBR1, 67.6 nM.
Take `COC(=O)c1cncc(/C=C/c2c(C)cc(O)cc2C)c1` [GW406731X]: the potency estimated from few doses with ACVR1 (compound concentrations: 100 nM and 1000 nM (sheet 'Samples'), CATDS: 0.26070115141914502) was 403 nM; in the assay with DDR2 it was 2520 nM; in the assay with PDGFRB (compound concentrations: 100 nM and 1000 nM (sheet 'Samples'), CATDS: 0.14028775258346299) it was 2330 nM; in the assay on PIK3CD (compound concentrations: 100 nM and 1000 nM (sheet 'Samples'), CATDS: 0.471997589985167), 143 nM; in the assay with RIPK2 (CATDS: 0.21478363135213999), 621 nM.
In the case of `CCN1CCN(CCCC(=O)Nc2n[nH]c3nc(-c4ccc(O)cc4)c(Br)cc23)CC1` [SB-731579], the potency estimated from few doses in the assay with ACVR1 (setting [1]) is 914 nM; in the assay with CDK16 it was 1220 nM; in the assay with CDK17 it was 986 nM; in the assay on CDK6, 1070 nM; in the assay on CDK9 it was 1180 nM; with EIF2AK1, 201 nM. In addition, the potency estimated from few doses was 4.8 nM with GSK3A; 20.1 nM in the assay on GSK3B; 1420 nM in the assay on ICK; 1360 nM in the assay on MAPK7; 145 nM in the assay on PDGFRB (setting [1]); 557 nM in the assay with PIM2. Also, the potency estimated from few doses in the assay with TAOK2 is 1350 nM.
With `Fc1cc(Cl)ccc1Nc1ccnc2cc(-c3ccc(CN4CCSCC4)o3)ccc12` [GW560106X], the potency estimated from few doses is 1650 nM with ACVR2B (CATDS: 8.8140626462379107E-2); 830 nM in the assay with BCR; 853 nM in the assay on EPHA1; 1220 nM in the assay on GAK; 547 nM in the assay with JAK2; 710 nM in the assay with RET. Further, the figures for the potency estimated from few doses in the assay on RIPK2 (CATDS: 0.19291932694362501), in the assay on RIPK3 and in the assay on SIK2 were 357 nM, 2080 nM and 1290 nM, respectively.

Values taken from paper PMC11062922 (Nature Chemical Biology, 2023).
